Screening data (PubChem)
Most compounds without a hit are left out; they make up all but 9.5% or so of the library.
SARS PLpro yeast – qHTS of Yeast-based Assay for SARS-CoV PLP | S. cerevisiae expressing SARS-CoV PLpro, growth rescue | Potency, µM (top dose mostly 32.9 µM), inactives show top-dose activity, positive = growth rescue, hits mostly activators | 330,000 compounds, 0.19% hits; calls by dose curve; also: 0% is about no effect; nearly all actives have a fitted effect of over 55% in size
RE007 growth inh – qHTS Assay for Inhibitors of the HIV-1 protein Vpr; S. pombe RE007 Vpr strain, BacTiter-Glo ATP luminescence, 24 h; Potency, µM (highest dose often 92.2 µM), for the others: top-dose activity change, negative = less growth, most hits filed as inhibitors; 360,000 compounds, 0.21% hits; AID 651644, 2012; active = well fitted falling curve with a large enough effect; inconclusive = small, poorly fitted or top-dose-only effect; inactive = no such curve, though single readings can be large or run the other way; also: % is scaled to controls: 0 for no effect and ±100 for the full control effect; nearly all actives have a fitted effect of over 50% in size
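Fission yeast strain RE007, carrying one chromosomally integrated HIV-1 vpr copy, was seeded at OD 0.01 in PMG+AL medium with 23 nL pinned compound. After 24 h at 30 °C and 99% humidity, viability was read by BacTiter-Glo luminescence.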
Pf growth 96h – Primary qHTS for delayed death inhibitors of the malarial parasite plastid, 96 hour incubation; Potency, µM (highest dose often 28.7 µM), without a hit: at the top dose activity change, negative = inhibition, hits mostly inhibitors; 320,000 compounds, 6.9% hits; P. falciparum luciferase reporter growth, 96 h; also: % is scaled to controls: 0 for no effect and ±100 for the full control effect
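Two-generation exposure (96 h) targets delayed-death phenotype. Reporter parasites carrying integrated firefly luciferase, in red cells at 2% hematocrit and 0.05% parasitemia final, kept at 37 C, 5% CO2; luminescence loss indicates inhibition.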
Pf growth 48h – Primary qHTS for delayed death inhibitors of the malarial parasite plastid, 48 hour incubation; P. falciparum luciferase growth in erythrocytes, 48 h; Potency, µM (top dose mostly 28.7 µM), for the others: at the top dose activity change, negative = inhibition, actives largely listed as inhibitors; 310,000 compounds, 5.9% hits; AID 504832, 2011; also: % is scaled to controls: 0 for no effect and ±100 for the full control effect
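Luciferase-expressing P. falciparum in infected erythrocytes (2% hematocrit, 0.1% parasitemia final) in RPMI 1640/0.5% Albumax were exposed to compound for 48 hours at 37 C, 5% CO2; growth read as luminescence.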
NS1 inh – qHTS Assay for Inhibitors of Influenza NS1 Protein Function; 270,000 compounds, 0.4% hits; Potency, µM (titrated, usually from 46.1 µM), without a hit: top-dose activity, positive = more growth; calls by dose curve; also: actives are rising curves; nearly all actives have a fitted effect of over 50% in size
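A cell-based growth assay was used: compounds that relieve NS1-induced slow growth of budding yeast raise OD600. Assay medium was yeast nitrogen base with ammonium sulphate and -URA supplement, pH 6.0, with 2% galactose.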
The depositor's hits bear a star; ? = inconclusive; · = no result shown. Unless noted, calls follow the shape of the dose curve; as a rule, active = well fitted inhibition curve with a large enough effect; inconclusive = small, poorly fitted or top-dose-only effect, or another doubt; inactive = no such curve, though single readings can be large or run the other way. Potency is read from the fitted curve at half-maximal effect.

SMILES	SARS PLpro yeast	RE007 growth inh	Pf growth 96h	Pf growth 48h	NS1 inh
CCOCCCN(C(=O)c1snc(C(N)=O)c1N)C(C(=O)NC1CCCC1)c1ccc(OC)cc1 (stereo unspecified)	0%	0%	5%	8.3µM*	0%
Cc1nc2sccn2c1P(c1c(C)nc2sccn12)c1c(C)nc2sccn12	10%	13%	?	8.3µM*	7%
Cc1cc(Cl)c(S(=O)(=O)N2CCCC2)cc1OCC(=O)NC1CCCCC1	-4%	1%	0.083µM*	·	-4%
OCCC1CN(Cc2ccon2)CCN1CCc1ccccc1 (stereo unspecified)	-1%	4%	13µM*	0%	1%
CCOc1ccccc1CN1CCN(Cc2csc(C(C)=O)c2)CC1CCO (stereo unspecified)	0%	-5%	11%	4%	-5%
O=C(Cc1ccc(-n2cccc2)cc1)N1CCN(c2ccccc2F)CC1	-8%	-8%	12µM*	19%	-8%
CCC1(CC)NC(=O)N(CC(=O)OCC(=O)Nc2ncc(Cl)cc2Cl)C1=O	-6%	5%	10%	6%	·
Cn1cc(Cl)cc(C(=O)Nc2ccccc2)c1=O	-4%	-14%	119%	100%	4%
CCN(CC)S(=O)(=O)c1ccc(N2CCCCC2)c(NC(=O)C2CCN(C(=O)c3ccc(F)cc3)CC2)c1	-3%	6%	9.3µM*	12µM*	·
CCN(CC)CCNc1nc2cc(OC)c(OC)cc2c2nc(-c3ccccc3)nn12	0%	-7%	?	1µM*	2%
CC(C)c1ccc(-c2nnc(SCC(=O)NC3CC3)n2C)cc1	6%	-1%	0%	55%	12%
C=CCN(CC(=O)O)S(=O)(=O)c1ccccc1C(F)(F)F	1%	0%	32%	14%	4%
COCCn1c(SCC(=O)N2CCCC2)nnc1C(C)C	9%	16%	5.2µM*	31%	6%
O=C1C=CC(=Nc2ccc(F)cc2)O1	·	5µM*	·	·	·
COc1ccc(NC(=O)CSc2nc(O)cc(=O)n2-c2ccccc2OC)cc1	1%	4%	?	?	?
C=CCNC(=O)CSc1nc2cc(C(=O)OCC)ccc2n1CC	2%	4%	10µM*	·	0%
CC1Cc2ccccc2N1C(=O)COC(=O)CCc1nc2ccccc2c(=O)[nH]1 (stereo unspecified)	0%	-9%	11%	-7%	-12%
CC1(OC(=O)C2CCCC2)C(=O)C=C2C=C(c3ccsc3)N(CCc3c[nH]c4ccccc34)C=C2C1=O (stereo unspecified)	-1%	-9%	13µM*	9.3µM*	?
CN1C(=O)C(=Cc2ccccc2OCc2ccc(Cl)cc2)C(=O)N(C)C1=O	-5%	0%	1µM*	29%	4%
COc1ccc(C(=O)CSc2nnc(CC(=O)Nc3ccccc3OC)n2C)cc1	1%	1%	?	3%	·
CN1CCN(c2ccccc2NC(=O)c2ccc(-c3cccc(Cl)c3)o2)CC1	-4%	4%	-16%	?	-49%
Cc1cc(C)c(C)c(S(=O)(=O)NCC(=O)N2CCCC2)c1C	-2%	-10%	19%	-13%	-17%
C=CCn1cnc2scc(-c3ccc(C)c(C)c3)c2c1=O	-1%	14%	-4%	4%	-12%
CSc1ccc(S(=O)(=O)NC2CC3CCC2C3)cc1 (stereo unspecified)	-13%	8%	?	-10%	-116%
COc1ccccc1Cn1c(=S)[nH]c2cc(C(=O)NCCN3CCOCC3)ccc2c1=O	-11%	-1%	-93%	10µM*	-17%
O=C(O)Cn1c(SCCOc2ccccc2)nc2ccccc21	·	-3%	8.3µM*	13%	1%
CCOC(=O)C1=C(C)NC(SCC(=O)Nc2cc(C)on2)=C(C#N)C1c1cccs1 (stereo unspecified)	-3%	2%	?	10µM*	0%
